What all share (settings): 10 µM; exposure time 6 h
Experiment [1] concerns Danio rerio larvae (5 dpf). Description: difference in excitability vs DMSO (percentage points); higher = more excitable than DMSO. The procedure, abridged: (§1)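 Wild-type 5 dpf zebrafish larvae in 96-well plates were given 100 µL egg water containing library compound at 10 µM final for 6 h. After 3 h of exposure, plates at 28.5 ℃ were photographed every 6 s during a 3-h programme of moving lines and 100 ms, 400Hz tones. Z-LaP Tracker (a DeepLabCut model) quantified each behaviour, averaged over 48 larvae per compound. Values are the compound mean minus the DMSO-vehicle control, in percentage points.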

In experiment [2] the test system is Danio rerio larvae (5 dpf). Description: difference in startle response vs DMSO (percentage points); higher = stronger startle than DMSO. The procedure, abridged: as §1
Experiment [3] has as its system Danio rerio larvae (5 dpf). The experiment in a line: difference in activity during first hour vs DMSO (percentage points); higher = more activity than DMSO. The procedure, abridged:
as §1

Experiment [4] has as its system Danio rerio larvae (5 dpf). The experiment in a line: difference in habituation to acoustic stimuli vs DMSO (percentage points); higher = more habituation than DMSO. The method, boiled down: as §1
Experiment [5] deals with Danio rerio larvae (5 dpf). Description: difference in combined optomotor response to red, green and blue moving lines vs DMSO (percentage points); higher = stronger optomotor response than DMSO. The procedure, abridged:
as §1

The structures appear in SMILES notation. Counter-ions that a name gives are not always drawn.

The molecule `COc1ccccc1OCC(O)CN1CCN(CC(=O)Nc2c(C)cccc2C)CC1` (stereo not given) [Ranolazine (hydrochloride)] came in with a difference in excitability in experiment [1] of 14.6. For the same molecule, the “difference in startle response” value in experiment [2] was -5.16. Besides, in experiment [3], the “difference in activity during first hour” value stood at 4.7. The “difference in habituation to acoustic stimuli” value (from here on “difference in habituation”) in experiment [4] is 3.56. In experiment [5], the difference was 2.81.

`CNCC(=O)OCc1cccnc1N(C)C(=O)OC(C)[n+]1cnn(C[C@](O)(c2cc(F)ccc2F)[C@@H](C)c2nc(-c3ccc(C#N)cc3)cs2)c1` (stereo not given in full) [Isavuconazonium (sulfate)] showed a difference in excitability in experiment [1] of 28.4. For the same molecule, the “difference in startle response” value in experiment [2] came to 4.1. For the same molecule, in experiment [3], the “difference in activity during first hour” value was -13.1. In addition, the “difference in habituation” value in experiment [4] was -2.82. Moreover, the difference in experiment [5] is -5.6.

Take `OCCN1CCN(CCCN2c3ccccc3Sc3ccc(Cl)cc32)CC1` [Perphenazine]: in experiment [1], the difference in excitability amounted to 18.9. In experiment [2], the “difference in startle response” value is -4.36. In addition, the “difference in activity during first hour” value in experiment [3] turned out to be 24. For the same molecule, the “difference in habituation” value in experiment [4] was -10.2. In addition, the difference in experiment [5] was determined as 2.99.

In experiment [1], `CC1(C)S[C@@H]2[C@H](NC(=O)COc3ccccc3)C(=O)N2[C@H]1C(=O)O` [Penicillin V (potassium salt)] registered a difference in excitability of -4.2. Also, in experiment [2], the “difference in startle response” value was 2.03. The “difference in activity during first hour” value in experiment [3] turned out to be 11. For the same molecule, the “difference in habituation” value in experiment [4] was 4.18. In experiment [5], the difference is -1.93.

Take `CCCc1nn(C)c2c(=O)[nH]c(-c3cc(S(=O)(=O)N4CCN(C)CC4)ccc3OCC)nc12` [Sildenafil Citrate]: the difference in excitability in experiment [1] worked out at 4.08. In addition, the “difference in startle response” value in experiment [2] is -0.935. The “difference in activity during first hour” value in experiment [3] is -7.02. Besides, in experiment [4], the “difference in habituation” value is -0.835. Further, the difference in experiment [5] stood at 5.26.

`CS(=O)(=O)c1cccc(C[C@H](NC(=O)c2c(Cl)cc3c(c2Cl)CCN(C(=O)c2ccc4ccoc4c2)C3)C(=O)O)c1` [Lifitegrast] came in with a difference in excitability in experiment [1] of 5.68. Besides, the “difference in startle response” value in experiment [2] was found to be 2.04. Moreover, in experiment [3], the “difference in activity during first hour” value was 16.5. For the same molecule, the “difference in habituation” value in experiment [4] was determined as 0.0295. The difference in experiment [5] worked out at 7.02.

As to `COCC(=O)Nc1c(I)c(C(=O)NCC(O)CO)c(I)c(C(=O)N(C)CC(O)CO)c1I` (stereo not given) [Iopromide], the difference in excitability in experiment [1] came to 3. Further, the “difference in startle response” value in experiment [2] is -1.37. In addition, in experiment [3], the “difference in activity during first hour” value is 11.3. Moreover, in experiment [4], the “difference in habituation” value was 1.33. The difference in experiment [5] was 5.16.

`CC[C@H](C)C[C@H](C)CCCCCCCCC(=O)N[C@H]1C[C@@H](O)[C@@H](NCCN)NC(=O)[C@@H]2[C@@H](O)CCN2C(=O)[C@H]([C@H](O)CCN)NC(=O)[C@H]([C@H](O)[C@@H](O)c2ccc(O)cc2)NC(=O)[C@@H]2C[C@@H](O)CN2C(=O)[C@H]([C@@H](C)O)NC1=O` [Caspofungin (acetate)]: the difference in excitability in experiment [1] came out at 12.4. Moreover, in experiment [2], the “difference in startle response” value is -1.41. In addition, in experiment [3], the “difference in activity during first hour” value was -14. Besides, the “difference in habituation” value in experiment [4] is -0.0911. For the same molecule, in experiment [5], the difference is -8.06.

Take `C[C@H](N)[C@H](O)c1cccc(O)c1` [Metaraminol (tartrate)]: the difference in excitability in experiment [1] is 3.23. Besides, the “difference in startle response” value in experiment [2] was 5.35. The “difference in activity during first hour” value in experiment [3] is -15.4. In experiment [4], the “difference in habituation” value was -0.886. The difference in experiment [5] was -6.91.

`CC/C(=C(\c1ccccc1)c1ccc(OCCN(C)C)cc1)c1ccccc1` [Tamoxifen (citrate)] showed a difference in excitability in experiment [1] of -1.02. Also, the “difference in startle response” value in experiment [2] was -2.65. In addition, in experiment [3], the “difference in activity during first hour” value amounted to 14.8. Besides, the “difference in habituation” value in experiment [4] is -2.18. Moreover, the difference in experiment [5] is -15.8.

For `CC#CCC(C)[C@H](O)/C=C/[C@@H]1[C@H]2C/C(=C/CCCC(=O)O)C[C@H]2C[C@H]1O` (stereo not given in full) [Iloprost], the difference in excitability in experiment [1] is -3.4. Moreover, the “difference in startle response” value in experiment [2] is -1.91. Further, the “difference in activity during first hour” value in experiment [3] is 1.64. The “difference in habituation” value in experiment [4] was -1.61. In experiment [5], the difference is 1.64.

`CC(C)NCC(O)COc1ccc(CCOCC2CC2)cc1` (stereo not given) [Betaxolol (hydrochloride)] gave a difference in excitability in experiment [1] of 2.57. The “difference in startle response” value in experiment [2] is 2.31. Also, in experiment [3], the “difference in activity during first hour” value amounted to 11.4. In experiment [4], the “difference in habituation” value is -2.52. For the same molecule, the difference in experiment [5] is 6.22.

Turning to `COc1ccc2cc(CCC(C)=O)ccc2c1` [Nabumetone], the difference in excitability in experiment [1] stood at 0.732. Moreover, the “difference in startle response” value in experiment [2] was -0.884. Further, in experiment [3], the “difference in activity during first hour” value is 1.19. Also, in experiment [4], the “difference in habituation” value is -1.53. Moreover, the difference in experiment [5] was 0.192.

With `CCOC(=O)[C@H](CCc1ccccc1)N[C@H]1CCc2ccccc2N(CC(=O)O)C1=O` [Benazepril (hydrochloride)], the difference in excitability in experiment [1] turned out to be 7.01. The “difference in startle response” value in experiment [2] amounted to 3.34. Moreover, the “difference in activity during first hour” value in experiment [3] is -2.03. Also, in experiment [4], the “difference in habituation” value was -3.43. The difference in experiment [5] was -7.74.

In experiment [1], `OCCN1C[C@H](O)[C@@H](O)[C@H](O)[C@H]1CO` [Miglitol] gave a difference in excitability of 8.03. For the same molecule, in experiment [2], the “difference in startle response” value stood at 3.24. The “difference in activity during first hour” value in experiment [3] is -0.913. Further, the “difference in habituation” value in experiment [4] was -2.04. Besides, in experiment [5], the difference is 8.24.

In experiment [1], `CC(=O)N(O)CCCCCNC(=O)CCC(=O)N(O)CCCCCNC(=O)CCC(=O)N(O)CCCCCN` [Deferoxamine (mesylate)] registered a difference in excitability of 4.87. In addition, in experiment [2], the “difference in startle response” value was -4.66. The “difference in activity during first hour” value in experiment [3] was determined as 10.3. Moreover, the “difference in habituation” value in experiment [4] was -2.2. Besides, the difference in experiment [5] turned out to be 2.91.

The molecule `Cl.N=C(N)NCCC[C@H](N)C(=O)O` [L-Arginine (hydrochloride)] yielded a difference in excitability in experiment [1] of 4.03. In experiment [2], the “difference in startle response” value was -4.09. Also, the “difference in activity during first hour” value in experiment [3] came to 10.1. Further, the “difference in habituation” value in experiment [4] came out at 2.29. Moreover, the difference in experiment [5] is 0.624.

`O=C1CN(/N=C/c2ccc(-c3ccc([N+](=O)[O-])cc3)o2)C(=O)N1` [Dantrolene (sodium salt)] showed a difference in excitability in experiment [1] of 9.39. In addition, the “difference in startle response” value in experiment [2] is 1.23. Besides, in experiment [3], the “difference in activity during first hour” value is -7.55. Also, the “difference in habituation” value in experiment [4] worked out at 0.0919. For the same molecule, in experiment [5], the difference stood at 0.433.

Take `CCC1(c2ccccc2)C(=O)NCNC1=O` [Primidone]: in experiment [1], the difference in excitability is 3.77. Besides, the “difference in startle response” value in experiment [2] came to 4.38. In addition, in experiment [3], the “difference in activity during first hour” value turned out to be 11.2. For the same molecule, in experiment [4], the “difference in habituation” value was -0.65. Besides, the difference in experiment [5] amounted to 9.02.

As for `C=C1/C(=C\C=C2/CCC[C@]3(C)[C@@H]([C@H](C)/C=C/[C@@H](O)C4CC4)CC[C@@H]23)C[C@@H](O)C[C@@H]1O` [Calcipotriol (hydrate)], the difference in excitability in experiment [1] was determined as 15.4. Moreover, in experiment [2], the “difference in startle response” value was -5.26. The “difference in activity during first hour” value in experiment [3] is 0.435. Moreover, the “difference in habituation” value in experiment [4] is -0.975. The difference in experiment [5] stood at 5.42.

`CC(=O)N[C@H]1[C@H]([C@H](O)[C@H](O)CO)OC(C(=O)O)=C[C@@H]1NC(=N)N` [Zanamivir] came in with a difference in excitability in experiment [1] of 1.36. The “difference in startle response” value in experiment [2] is -2.53. In addition, the “difference in activity during first hour” value in experiment [3] was -16.7. For the same molecule, the “difference in habituation” value in experiment [4] was found to be 1.69. In experiment [5], the difference was -6.11.

As to `Nc1ccc(S(=O)(=O)c2ccc(N)cc2)cc1` [Dapsone], the difference in excitability in experiment [1] was 4.16. Moreover, the “difference in startle response” value in experiment [2] was 3.11. The “difference in activity during first hour” value in experiment [3] was 2.88. In addition, the “difference in habituation” value in experiment [4] worked out at 2.23. Also, the difference in experiment [5] amounted to 1.86.

As to `CN(C)CC(c1ccc(O)cc1)C1(O)CCCCC1` (racemic) [(±)-O-Desmethyl Venlafaxine], in experiment [1], the difference in excitability turned out to be 18.2. Also, the “difference in startle response” value in experiment [2] was -5.6. In addition, the “difference in activity during first hour” value in experiment [3] is -19.3. In addition, in experiment [4], the “difference in habituation” value was -8.93. In addition, the difference in experiment [5] is -5.4.

As to `Nc1nc(N)c2nc(-c3ccccc3)c(N)nc2n1` [Triamterene], the difference in excitability in experiment [1] is -0.938. Also, the “difference in startle response” value in experiment [2] was found to be 5.79. Further, the “difference in activity during first hour” value in experiment [3] stood at 11.3. The “difference in habituation” value in experiment [4] was -2.13. The difference in experiment [5] is 6.72.

The values above are taken from the supplement of paper PMC10515830.
